# Data: PubChem BioAssay
# Active and inactive are the calls of the source.
# What was measured:
# [1] = test system: PRMT1 (protein arginine N-methyltransferase 1); assay: small molecules binding arginine methyltransferase PRMT1 – biochemical, small-molecule microarray, 635 nm fluorescence, primary screen (AID 1088); details: higher = more signal;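 note: binding of Prmt1 protein to compounds spotted on small-molecule microarray slides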
# [2] = growth effects on S. cerevisiae YJM789 – YJM789 clinical isolate, OD600, 24 h, basal, primary screen (AID 1089); details: higher = more signal, called active from +8 up or from −8 down;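 note: growth of clinical yeast isolate S. cerevisiae YJM 789 seeded 1000 cells per well; test concentration not given here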
# [3] = S. pombe growth modifiers, basal conditions – strain 972, OD600, 24 h, no modulator, primary screen (AID 1090);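 note: basal condition with compound alone and no growth modifier present; test concentration not given here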; details: S. pombe 972 growth, higher = more signal, called active from +8 up or from −8 down
# [4] = budding yeast growth modifiers under rapamycin – strain BY4716, OD600, 96 h, primary screen (AID 1091); note: test concentration not given here; details: S. cerevisiae BY4716 + rapamycin, higher = more signal, called active from +8 up or from −8 down
# [5] = target: Torsin-1A-interacting protein 2 (Homo sapiens) (UniProt Q8NFQ8); assay: small molecules binding lysate-expressed LULL1 – cell lysate, human LULL1 lysate, 635/667 nm fluorescence, primary screen (AID 1092); details: small-molecule microarray, hLULL1 lysate binding, 635 nm fluorescence; higher = more signal;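 note: probe is lysate of COS7 cells overexpressing human LULL1; score merges per-feature 667 nm fluorescence with signal-to-noise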
# Sequence of Torsin-1A-interacting protein 2 (Homo sapiens) (Q8NFQ8 whole entry, looked up): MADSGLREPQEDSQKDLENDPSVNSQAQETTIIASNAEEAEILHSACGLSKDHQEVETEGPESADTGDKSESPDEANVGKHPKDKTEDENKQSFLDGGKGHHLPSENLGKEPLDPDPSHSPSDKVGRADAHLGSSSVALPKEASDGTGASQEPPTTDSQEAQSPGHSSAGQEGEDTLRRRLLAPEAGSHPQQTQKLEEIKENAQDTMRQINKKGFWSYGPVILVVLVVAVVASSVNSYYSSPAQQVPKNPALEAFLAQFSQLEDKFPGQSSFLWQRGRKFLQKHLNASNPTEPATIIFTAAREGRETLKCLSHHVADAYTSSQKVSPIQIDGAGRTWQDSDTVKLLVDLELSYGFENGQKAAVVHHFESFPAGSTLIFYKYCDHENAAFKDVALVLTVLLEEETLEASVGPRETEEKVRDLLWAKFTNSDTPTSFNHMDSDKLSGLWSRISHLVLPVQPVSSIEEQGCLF
# [6] = optical density change of DRC41 E. coli – strain DRC41, OD650, 24 h, E. coli filamentation project, primary screen (AID 1093);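 note: MC1000 strain lacking acrAB efflux and sulA so SOS filamentation is blocked; test concentration not given here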; details: E. coli DRC41 growth, higher = more signal, called active from +8 up or from −8 down
# [7] = probe aLefty2 binding to arrayed compounds – biochemical, biotinylated probe, 635/667 nm fluorescence, primary screen (AID 1094); details: small-molecule microarray, higher = more signal;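 note: score merges spot fluorescence near 667 nm with spot signal-to-noise ratio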
# [8] = test system: Noggin (protein binding on small-molecule microarray); assay: small molecules binding Noggin protein – biochemical, 635/667 nm fluorescence, primary screen (AID 1095); details: 635 nm fluorescence, higher = more signal;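 note: score merges 667 nm feature fluorescence with signal to noise over triplicate slides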
# [9] = target: Neurogenic locus notch homolog protein 3 (Homo sapiens) (UniProt Q9UM47); assay: small molecules binding NOTCH3 protein – biochemical, 635/667 nm fluorescence, primary screen (AID 1096); details: small-molecule microarray, 635 nm fluorescence, higher = more signal
# Sequence of Neurogenic locus notch homolog protein 3 (Homo sapiens) (Q9UM47 whole entry, looked up): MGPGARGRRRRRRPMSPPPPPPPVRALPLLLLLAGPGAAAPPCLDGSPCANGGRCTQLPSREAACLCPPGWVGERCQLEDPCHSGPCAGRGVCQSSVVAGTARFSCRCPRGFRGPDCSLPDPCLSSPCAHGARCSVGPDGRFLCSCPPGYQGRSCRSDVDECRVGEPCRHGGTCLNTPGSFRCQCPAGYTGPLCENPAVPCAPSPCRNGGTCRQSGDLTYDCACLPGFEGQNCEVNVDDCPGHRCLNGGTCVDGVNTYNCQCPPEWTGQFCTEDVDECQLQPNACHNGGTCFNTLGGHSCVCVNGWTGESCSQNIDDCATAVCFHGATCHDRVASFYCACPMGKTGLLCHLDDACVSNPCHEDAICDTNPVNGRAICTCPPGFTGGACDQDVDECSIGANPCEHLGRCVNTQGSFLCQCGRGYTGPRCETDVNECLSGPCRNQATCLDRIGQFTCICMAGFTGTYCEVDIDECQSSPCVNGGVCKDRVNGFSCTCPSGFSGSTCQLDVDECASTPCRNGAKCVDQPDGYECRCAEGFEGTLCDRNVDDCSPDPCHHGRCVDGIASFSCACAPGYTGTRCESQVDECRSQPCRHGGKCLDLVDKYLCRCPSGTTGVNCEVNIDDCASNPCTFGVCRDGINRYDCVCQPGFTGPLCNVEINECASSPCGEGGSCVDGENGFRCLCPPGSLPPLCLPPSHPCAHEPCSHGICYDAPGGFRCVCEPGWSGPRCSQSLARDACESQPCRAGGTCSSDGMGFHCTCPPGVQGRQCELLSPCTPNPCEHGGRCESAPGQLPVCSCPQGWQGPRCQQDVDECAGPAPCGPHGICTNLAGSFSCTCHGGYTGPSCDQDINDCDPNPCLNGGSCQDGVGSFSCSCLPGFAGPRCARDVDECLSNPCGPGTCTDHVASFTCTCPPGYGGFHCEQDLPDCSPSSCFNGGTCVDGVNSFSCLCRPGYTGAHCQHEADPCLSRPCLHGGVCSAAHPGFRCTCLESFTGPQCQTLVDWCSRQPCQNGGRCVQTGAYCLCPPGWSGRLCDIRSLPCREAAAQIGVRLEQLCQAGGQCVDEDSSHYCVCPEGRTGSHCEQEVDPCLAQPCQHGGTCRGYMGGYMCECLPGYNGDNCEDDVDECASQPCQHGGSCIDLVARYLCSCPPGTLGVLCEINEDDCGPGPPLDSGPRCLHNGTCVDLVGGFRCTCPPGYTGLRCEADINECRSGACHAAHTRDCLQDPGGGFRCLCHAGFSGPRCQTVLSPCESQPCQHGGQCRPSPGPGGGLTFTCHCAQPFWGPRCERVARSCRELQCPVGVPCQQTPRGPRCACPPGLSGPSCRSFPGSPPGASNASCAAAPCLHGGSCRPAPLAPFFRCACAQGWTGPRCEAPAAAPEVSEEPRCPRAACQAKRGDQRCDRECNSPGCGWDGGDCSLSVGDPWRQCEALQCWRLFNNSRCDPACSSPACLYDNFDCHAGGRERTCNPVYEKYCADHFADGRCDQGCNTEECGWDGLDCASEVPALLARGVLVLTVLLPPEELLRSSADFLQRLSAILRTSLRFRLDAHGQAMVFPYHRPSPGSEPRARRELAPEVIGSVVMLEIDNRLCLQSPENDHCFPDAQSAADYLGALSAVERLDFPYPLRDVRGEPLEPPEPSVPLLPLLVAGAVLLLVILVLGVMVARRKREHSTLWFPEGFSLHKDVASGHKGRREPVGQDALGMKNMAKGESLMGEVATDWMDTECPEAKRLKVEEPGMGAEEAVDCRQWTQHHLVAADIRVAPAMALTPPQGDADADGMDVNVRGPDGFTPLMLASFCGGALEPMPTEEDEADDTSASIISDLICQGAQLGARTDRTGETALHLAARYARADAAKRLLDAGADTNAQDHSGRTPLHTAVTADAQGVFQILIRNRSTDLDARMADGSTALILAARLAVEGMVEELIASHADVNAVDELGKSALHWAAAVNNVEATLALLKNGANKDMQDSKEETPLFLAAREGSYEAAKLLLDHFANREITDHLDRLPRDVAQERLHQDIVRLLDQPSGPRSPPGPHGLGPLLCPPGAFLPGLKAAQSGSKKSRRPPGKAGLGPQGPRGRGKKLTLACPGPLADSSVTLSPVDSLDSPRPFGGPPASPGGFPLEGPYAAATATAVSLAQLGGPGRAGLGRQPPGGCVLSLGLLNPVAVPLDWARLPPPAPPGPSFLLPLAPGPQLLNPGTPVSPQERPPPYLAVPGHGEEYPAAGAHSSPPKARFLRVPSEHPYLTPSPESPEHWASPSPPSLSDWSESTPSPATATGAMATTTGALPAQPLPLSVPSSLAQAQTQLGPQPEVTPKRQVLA
# [10] = probe aEGFR binding to arrayed compounds – biochemical, biotinylated probe, 635/667 nm fluorescence, primary screen (AID 1097); details: small-molecule microarray, higher = more signal;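 note: probe is a biotinylated anti-EGFR antibody binding compounds printed on slides; score combines fluorescence near 667 nm and signal to noise of each spot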
Structure (SMILES),composite z-score [1],z-score [2],z-score [3],z-score [4],composite z-score [5],z-score [6],composite z-score [7],composite z-score [8],composite z-score [9],composite z-score [10]
C[C@@H]1NC(=O)[C@H](Cc2ccccc2)NC(=O)[C@@]23C(=O)N[C@@H](Cc4ccccc4)C2[C@H](C)[C@@]2(C)O[C@H]2C3/C=C/C/C=C\CNC1=O (stereo not given in full),-0.747,0.723 (inactive),0.0909 (inactive),0.937 (inactive),-1.73,-1.38 (inactive),-0.174,0.0939,-0.769,-0.171
COc1ccc([Si](C)(C)[C@H]2[C@H](CC(=O)N(CCO)Cc3ccccc3)O[C@@]3(C(=O)N(C)c4ccccc43)[C@@H]2C)cc1,1.31,-1.98 (inactive),-1.24 (inactive),-0.712 (inactive),1.93,1.41 (inactive),-0.186,1.72,1.11,-0.0987
CCc1cccc(NC(=O)O[C@H]2[C@H](OC(=O)Nc3ccccc3)[C@@H](OC(=O)Nc3ccccc3)[C@@H](OC)O[C@@H]2CO)c1,1.54,1.77 (inactive),2.57 (inactive),1.97 (inactive),3.25,-0.0576 (inactive),-0.142,1.81,1.06,-0.0549
CC(C)C[C@@H]1NC(=O)[C@H]2C[C@@H](C(=O)NCCCCCC[N+](C)(C)C)[C@@H](c3ccc(O)cc3)N2C1=O,0.423,0.248 (inactive),0.0827 (inactive),0.109 (inactive),1.82,0.283 (inactive),-0.134,1.12,0.275,-0.149
CCOC(=O)C[C@H]1[C@H](OC(=O)Cc2ccc3c(c2)OCO3)[C@@H](NC(=O)c2ccc3ccccc3c2)c2cc(OCCCO)ccc2N1C(=O)Cc1ccc(OC)cc1,0.842,-2.93 (inactive),-0.366 (inactive),0.227 (inactive),1.73,1.28 (inactive),0.164,0.233,0.719,-0.0331
C[C@@H]1CC[C@H]2C(=O)N3[C@@H](CC[C@@H](C)[C@@H]3c3cccc(N4CCOCC4)c3)C(=O)N2[C@H]1c1cccc(Br)c1,0.969,-0.586 (inactive),-3.26 (inactive),-1.19 (inactive),1.6,0.732 (inactive),0.075,0.964,0.981,0.161
CC(C)[Si](OCC[C@H]1O[C@]2(C(=O)N(Cc3ccccc3)c3ccccc32)[C@@H](C)[C@@H]1[Si](C)(C)O)(C(C)C)C(C)C,0.489,1.11 (inactive),-0.259 (inactive),1.24 (inactive),0.414,1.05 (inactive),-0.149,-0.139,-0.0636,-0.109
